# Several values for one entry are separate records, joined by “and”; a condition that tells them apart may be missing. Equal entries are not always repeated. Results filed as inconclusive are left out. Entries that show only a call come without a potency. Some structures have more than one record in an assay (separate samples or runs), and their calls can disagree. Activity calls are given as the source filed them. Unless noted, calls follow the shape of the dose curve; as a rule, active = well fitted curve in the direction sought with a large enough effect in the repeat runs; inconclusive = weak or mixed curves; inactive = no such curve, though single readings can be large; an effect the other way counts as inactive or inconclusive.
# How the values were obtained:
# [1] = A CellTox Green Cytotoxicity Assay to monitor cytotoxicity in HepG2 cells - 8 hour (AID 1224890); also: nearly all actives have a fitted effect of over 45% in size; also: potency is read from the fitted curve at half-maximal effect
# Procedure, shortened: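 First, HepG2 cells (600/well) mixed with reagent were plated; second, after 5 h at 37 C they received compounds via pintool; third, fluorescence was measured at 0 h through 40 h at 8 h intervals.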
# [2] = qHTS assay to identify small molecule antagonists of the estrogen receptor alpha (ER-alpha) signaling pathway using the BG1 cell line in the presence of 0.1 nM 17-beta-estradiol - cell viability counter screen (AID 1259241); also: nearly all actives have a fitted effect of over 40% in size
# Procedure, shortened: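 Measures cytotoxicity alongside the ER-alpha antagonist readout: VM7Luc4E2 cells, charcoal-stripped serum, 0.1 nM 17beta-estradiol final, 22 hr compound incubation at 37C, CellTiter-Fluor fluorescence.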
# [3] = qHTS assay to identify small molecule antagonists of the androgen receptor (AR) signaling pathway using the MDA cell line in the presence of 0.5 nM R1881 - cell viability counter screen (AID 1259242); also: nearly all actives have a fitted effect of over 45% in size
# Procedure, shortened: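 qHTS format. MDA-kb2 (MMTV-luc, AR/GR responsive) + cpd + 0.5 nM R1881 final, 16 hr 37C/0% CO2 → CellTiter-Fluor 30 min → fluorescence intensity.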
# [4] = target: Androgen receptor (Homo sapiens) (UniProt P10275); experiment: qHTS assay to identify small molecule antagonists of the androgen receptor (AR) signaling pathway using the MDA cell line in the presence of 0.5 nM R1881 (AID 1259243); also: nearly all actives have a fitted effect of over 50% in size
# Procedure, shortened: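 Antagonist mode quantitative HTS in MDA-kb2 MMTV-luciferase cells, agonist R1881 at 0.5 nM final, 16 hr exposure at 37C and 0% CO2, luminescent detection.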
# [5] = qHTS assay to identify small molecule phospholipidosis (PLD) inducers (AID 1259344; active = well fitted curve in the direction sought with a large enough effect; an effect the other way counts as inactive or inconclusive)
# Procedure, shortened: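 Phospholipid accumulation was scored by imaging: fixed, Hoechst-counterstained HepG2 cells stained with LipidTOX Red after 24 h compound exposure at 37 C. Read-outs were pit count and pit intensity per well or per cell, with amiodarone and DMSO controls.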
# [6] = qHTS assay to identify small molecule HDAC inhibitors (AID 1259364);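 also: wild-type HCT-116 cells with endogenous class I/II HDAC activity; top concentration of the series differs between compounds; nearly all actives have a fitted effect of over 45% in size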
# Procedure, shortened: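 Quantitative high-throughput format: overnight-seeded HCT-116 cells got compounds for 2 hr at 37C; HDAC-Glo I/II reagent added, 30 min RT, luminescence measured.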
# [7] = qHTS assay to identify small molecule HDAC inhibitors - cell viability counter screen (AID 1259365); also: series mostly up to about 92 µM; nearly all actives have a fitted effect of over 50% in size
# Procedure, shortened: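 Following a 2hr exposure of overnight-plated wild-type HCT-116 cells to DMSO-delivered compounds, CellTiter-Glo was added and luminescence recorded after 30min at room temperature.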
# [8] = qHTS assay to identify small molecule agonists of the sonic hedgehog signaling (Shh) pathway - cell viability counter screen (AID 1259366); also: nearly all actives have a fitted effect of over 50% in size
# Procedure, shortened: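 After a 4hr attachment at 37C, NIH/3T3 cells bearing an integrated Gli1-driven luciferase reporter were dosed with compounds. Treatment lasted 24hr, with the final hour including CellTiter-Fluor for a fluorescence viability measurement.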
# [9] = qHTS assay to identify small molecule antagonists of the sonic hedgehog signaling (Shh) pathway - cell viability counter screen (AID 1259367); also: nearly all actives have a fitted effect of over 55% in size
# Procedure, shortened: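 Viability was read by CellTiter-Fluor fluorescence in the same wells, reagent added 23 hr into compound treatment and incubated 1 hr at 37C. The 3T3 Gli1-Luc reporter cells (2,000/well) received conditioned medium after compound and ran 24 hr.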
# [10] = target: Estrogen receptor (Homo sapiens) (UniProt P03372); experiment: qHTS assay to identify small molecule antagonists of the estrogen receptor alpha (ER-alpha) signaling pathway using the BG1 cell line in the presence of 0.1 nM 17-beta-estradiol (AID 1259244); also: nearly all actives have a fitted effect of over 50% in size
# Procedure, shortened: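 Reporter is a stably transfected luciferase under four estrogen responsive elements in VM7Luc4E2 cells expressing native full-length ER-alpha; inhibition of 0.1 nM (final) 17beta-estradiol-driven signal over 22 h is read by luminescence.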
# Androgen receptor (Homo sapiens), sequence (P10275 whole entry, looked up): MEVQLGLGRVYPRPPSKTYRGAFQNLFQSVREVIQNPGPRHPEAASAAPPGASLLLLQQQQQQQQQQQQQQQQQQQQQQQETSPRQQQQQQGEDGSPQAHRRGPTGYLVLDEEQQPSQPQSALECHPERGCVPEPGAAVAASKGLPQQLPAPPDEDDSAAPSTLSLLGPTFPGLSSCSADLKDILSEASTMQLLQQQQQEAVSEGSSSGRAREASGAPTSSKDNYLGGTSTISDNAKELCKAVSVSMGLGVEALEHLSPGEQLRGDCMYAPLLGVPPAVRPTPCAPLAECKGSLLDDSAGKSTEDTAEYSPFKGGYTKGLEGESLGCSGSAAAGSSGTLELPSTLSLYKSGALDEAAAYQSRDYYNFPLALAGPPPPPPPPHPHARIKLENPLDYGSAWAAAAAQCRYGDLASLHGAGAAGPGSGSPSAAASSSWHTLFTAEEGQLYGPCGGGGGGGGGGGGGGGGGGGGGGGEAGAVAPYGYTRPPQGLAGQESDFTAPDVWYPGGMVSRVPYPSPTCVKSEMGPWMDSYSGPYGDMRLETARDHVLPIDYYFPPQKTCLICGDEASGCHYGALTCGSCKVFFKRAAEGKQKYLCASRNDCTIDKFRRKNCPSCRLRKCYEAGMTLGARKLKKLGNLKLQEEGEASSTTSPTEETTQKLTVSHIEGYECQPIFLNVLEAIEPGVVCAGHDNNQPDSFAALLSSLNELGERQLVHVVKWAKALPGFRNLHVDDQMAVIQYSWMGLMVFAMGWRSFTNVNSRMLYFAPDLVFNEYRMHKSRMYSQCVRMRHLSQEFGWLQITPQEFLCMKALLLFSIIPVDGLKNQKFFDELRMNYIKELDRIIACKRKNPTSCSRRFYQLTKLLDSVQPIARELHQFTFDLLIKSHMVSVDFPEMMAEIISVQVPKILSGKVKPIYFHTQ
# Estrogen receptor (Homo sapiens), sequence (P03372 whole entry, looked up): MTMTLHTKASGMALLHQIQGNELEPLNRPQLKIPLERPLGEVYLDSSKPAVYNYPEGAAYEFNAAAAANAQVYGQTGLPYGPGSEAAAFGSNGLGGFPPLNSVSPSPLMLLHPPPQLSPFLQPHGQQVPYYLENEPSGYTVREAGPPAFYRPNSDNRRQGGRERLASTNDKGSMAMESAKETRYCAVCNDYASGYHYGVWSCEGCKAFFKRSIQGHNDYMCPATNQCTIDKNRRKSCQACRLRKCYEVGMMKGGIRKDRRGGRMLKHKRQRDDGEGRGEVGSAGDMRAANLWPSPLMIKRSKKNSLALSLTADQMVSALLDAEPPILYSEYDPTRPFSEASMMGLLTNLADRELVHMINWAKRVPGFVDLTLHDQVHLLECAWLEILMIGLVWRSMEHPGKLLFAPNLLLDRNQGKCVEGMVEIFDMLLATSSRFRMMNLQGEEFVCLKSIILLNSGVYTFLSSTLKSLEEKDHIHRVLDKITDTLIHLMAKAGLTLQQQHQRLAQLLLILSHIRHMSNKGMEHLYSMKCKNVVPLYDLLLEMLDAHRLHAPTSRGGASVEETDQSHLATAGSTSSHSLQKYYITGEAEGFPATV
SMILES,Potency [1],outcome [2],Potency [3],Potency [4],Potency [5],Potency [6],outcome [7],Potency [8],Potency [9],outcome [10],cytotoxicity increase [1],"activity change, negative = cytotoxicity [2]","viability change, negative = cytotoxic [3]","activity change, negative = inhibition [10]","activity change, negative = inhibition [6]","activity change, negative = cytotoxicity [7]","viability change, negative = cytotoxic [8]","viability change, negative = cytotoxic [9]"
CN1CC(=O)NC1=N,inactive,inactive,inactive,inactive,inactive,inactive,inactive,inactive,inactive,,,,,,,,,
O=C(O)COc1nn(Cc2ccccc2)c2ccccc12,inactive,inactive,inactive,inactive,inactive,inactive,inactive,inactive,inactive,inactive,,,,,,,,
CN1N=C(C(N)=O)CCC1=O,inactive,inactive,inactive,inactive,,inactive,inactive,inactive,inactive,inactive,,,,,,,,
CC1(C)C(O)C(C)(C)C1O (stereo not drawn),inactive,inactive,inactive,inactive,,inactive,inactive,inactive,inactive,inactive,,,,,,,,
O=C1CC2CC1C1CCCC21 (stereo not drawn),inactive,inactive,inactive,inactive,,inactive,inactive,inactive,inactive,inactive,,,,,,,,
NS(=O)(=O)c1cc2c(cc1Cl)NC(C1CC3C=CC1C3)NS2(=O)=O (stereo not drawn),inactive,inactive,inactive,inactive,inactive,inactive,inactive,inactive,inactive,inactive,,,,,,,,
OC1CCCCC1c1ccccc1 (stereo not drawn),inactive,inactive,inactive,inactive,,inactive,inactive,inactive,inactive,inactive,,,,,,,,
CCn1nc(C(=O)O)c(=O)c2cc3c(cc21)OCO3,inactive,inactive,inactive,inactive,inactive,inactive,inactive,inactive,inactive,inactive,,,,,,,,
CS(=O)(=O)O,inactive,inactive,inactive,inactive,,inactive,inactive,inactive,inactive,inactive,,,,,,,,
C=C(C)CS(=O)(=O)O,inactive,inactive,inactive,inactive,,inactive,inactive,inactive,inactive,inactive,,,,,,,,
CCCCOCCOCCOCc1cc2c(cc1CCC)OCO2,inactive,inactive,inactive,inactive,inactive,inactive,inactive,inactive,inactive,,,,,,,,,
Nc1c[n+](N2CCOCC2)no1,inactive,inactive,inactive,,inactive,inactive,inactive,inactive,inactive,inactive,,,,,,,,
COC(=O)c1c(Cl)c(Cl)c(C(=O)OC)c(Cl)c1Cl,inactive and 110 nM (active),inactive,inactive,,inactive,inactive,inactive,inactive,inactive,inactive,,,,,,,,
c1ccc(CC2=NCCN2)cc1,inactive,inactive,inactive,,inactive,inactive,inactive,inactive,inactive,inactive,,,,,,,,
CC(NC(CCc1ccccc1)C(=O)O)C(=O)N1C(=O)N(C)CC1C(=O)O (stereo not drawn),inactive,inactive,inactive,inactive,,inactive,inactive,inactive,inactive,,,,,,,,,
C[C@H](NC(CCc1ccccc1)C(=O)O)C(=O)N1CCC[C@H]1C(=O)O (stereo partly drawn),inactive,inactive,inactive,,inactive,inactive,inactive,inactive,inactive,inactive,,,,,,,,
Cc1c(NC(C)C)c(=O)n(-c2ccccc2)n1C,inactive,inactive,inactive,,inactive,inactive,inactive,inactive,inactive,inactive,,,,,,,,
NS(=O)(=O)c1cc(C(=O)O)cc(N2CCCC2)c1Oc1ccccc1,inactive,inactive,inactive,,inactive,inactive,inactive,inactive,inactive,inactive,,,,,,,,
CC1(C)CO[C@@H](CC(=O)O)CN1,inactive,inactive,inactive,,inactive,inactive,inactive,inactive,inactive,inactive,,,,,,,,
N[C@@H](C(=O)N[C@@H]1C(=O)N2C(C(=O)O)=C(Cl)CS[C@H]12)c1ccccc1,,,,,inactive,,,,,,-13.7% [at 6.97 µM] (inactive),0.43% [at 8.39 µM] (inactive),4.33% [at 8.39 µM] (inactive),7.81% [at 8.39 µM] (inactive),5.64% [at 8.39 µM] (inactive),-0.59% [at 8.39 µM] (inactive),1.34% [at 8.39 µM] (inactive),3.69% [at 8.39 µM] (inactive)
Nc1c2c(nc3ccccc13)CCCC2O (stereo not drawn),inactive,inactive,inactive,,inactive,inactive,inactive,inactive,inactive,inactive,,,,,,,,
CC(=O)CC(C)C,inactive,inactive,inactive,inactive,,inactive,inactive,inactive,inactive,,,,,,,,,
NCCCNCCSP(=O)(O)O,,,,,inactive,,,,,,0.329% [at 6.97 µM] (inactive),-0.971% [at 8.39 µM] (inactive),0.214% [at 8.39 µM] (inactive),3.05% [at 8.39 µM] (inactive),-1.97% [at 8.39 µM] (inactive),0.673% [at 8.39 µM] (inactive),-2.35% [at 8.39 µM] (inactive),5.98% [at 8.39 µM] (inactive)

# Reference: PubChem BioAssay (Tox21)
